Laboratory results taken from PubChem BioAssay AID1159580 (chemical genetic matrix, 2015).
Where “and” joins values, the source holds several entries; their conditions need not be identical. Equal entries are not always repeated. Screen size: about 5,500 compounds; about 2,000 (36%) were called active. Not shown: some 18% with an inconclusive outcome. Rule as the data show it: active = normalized growth mostly below about 0.91 (no sharp cut-off); inconclusive = no clear call, values can overlap the other calls; inactive = mostly above about 0.92. The list shows a part of the results.

Assay: chemical genetic growth profiling, strain panel (AID 1159580);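 also: tested at 20 µM; growth read once vehicle control cultures reached saturation at 30 °C; 1 = growth at the plate median or of vehicle wells; lower values mean less growth of the strain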
Settings: growth OD

Measured: normalized growth

C[C@]12[C@H](O)CC3C(CC[C@@H]4C[C@@H](O)CC[C@]34C)[C@@]1(O)CC[C@@H]2C1=CC(=O)OC1 (stereo partly drawn)
inactive: S. cerevisiae deletion strains, locus YBR021W, strain FUR4, active compounds read low 1.05 | S. cerevisiae deletion strains, locus YBR229C, strain ROT2, active compounds read low 1.01 | S. cerevisiae deletion strains, locus YCL029C, strain bik1, active compounds read low 0.992 | S. cerevisiae deletion strains, locus YDL035C, strain GPR1, active compounds read low 1.07 | S. cerevisiae deletion strains, locus YDL074C, strain BRE1, active compounds read low 1.07 | S. cerevisiae deletion strains, locus YDL101C, strain DUN1, active compounds read low 1.01 | S. cerevisiae deletion strains, locus YDL134C, strain PPH21, active compounds read low 0.997 | S. cerevisiae deletion strains, locus YDL185W, strain tfp1, active compounds read low 0.987 | S. cerevisiae deletion strains, locus YDL192W, strain arf1, active compounds read low 1 | S. cerevisiae deletion strains, locus YDR101C, strain arx1, active compounds read low 1.01 | S. cerevisiae deletion strains, locus YDR162C, strain NBP2, active compounds read low 1.01 | S. cerevisiae deletion strains, locus YDR318W, strain mcm21, active compounds read low 0.999 | S. cerevisiae deletion strains, locus YDR388W, active compounds read low 0.976 | S. cerevisiae deletion strains, locus YDR502C, strain sam2, active compounds read low 0.971 | S. cerevisiae deletion strains, locus YER110C, active compounds read low 0.974 | S. cerevisiae deletion strains, locus YER155C, strain BEM2, active compounds read low 0.998 | S. cerevisiae deletion strains, locus YER167W, strain BCK2, active compounds read low 1.02 | S. cerevisiae deletion strains, locus YGL078C, strain dbp3, active compounds read low 0.979 | S. cerevisiae deletion strains, locus YGL086W, strain mad1, active compounds read low 0.983 | S. cerevisiae deletion strains, locus YGL248W, strain PDE1, active compounds read low 1.01 | S. cerevisiae deletion strains, locus YGR078C, strain PAC10, active compounds read low 1.01 | S. cerevisiae deletion strains, locus YGR135W, strain pre9, active compounds read low 0.941 | S. cerevisiae deletion strains, locus YGR252W, strain gcn5, active compounds read low 0.923 | S. cerevisiae deletion strains, locus YHR030C, strain SLT2, active compounds read low 1.01 and 1 | S. cerevisiae deletion strains, locus YHR079C, strain IRE1 (second series), active compounds read low 0.98 | S. cerevisiae deletion strains, locus YHR079C, strain IRE1, active compounds read low 0.993 | S. cerevisiae deletion strains, locus YHR094C, strain hxt1, active compounds read low 0.976 | S. cerevisiae deletion strains, locus YHR129C, strain ARP1, active compounds read low 1.01 | S. cerevisiae deletion strains, locus YHR200W, strain rpn10, active compounds read low 0.968 | S. cerevisiae deletion strains, locus YIL066C, strain RNR3, active compounds read low 1.04 | S. cerevisiae deletion strains, locus YIL073C, strain SPO22, active compounds read low 1 | S. cerevisiae deletion strains, locus YIL125W, strain kgd1, active compounds read low 0.984 | S. cerevisiae deletion strains, locus YIR030C, strain dcg1, active compounds read low 0.986 | S. cerevisiae deletion strains, locus YJL095W, strain BCK1, active compounds read low 0.999 and 0.994 | S. cerevisiae deletion strains, locus YJL134W, strain LCB3, active compounds read low 1.01 | S. cerevisiae deletion strains, locus YJL168C, strain set2, active compounds read low 0.994 | S. cerevisiae deletion strains, locus YJL187C, strain SWE1 (second series), active compounds read low 1.01 | S. cerevisiae deletion strains, locus YJR066W, strain TOR1, active compounds read low 0.903 | S. cerevisiae deletion strains, locus YKL009W, strain mrt4, active compounds read low 1.02 | S. cerevisiae deletion strains, locus YKL068W, active compounds read low 0.994 | S. cerevisiae deletion strains, locus YKL085W, strain MDH1 (second series), active compounds read low 0.975 | S. cerevisiae deletion strains, locus YKL085W, strain MDH1, active compounds read low 0.975 | S. cerevisiae deletion strains, locus YKR001C, strain vps1, active compounds read low 1.01 | S. cerevisiae deletion strains, locus YLR039C, strain RIC1, active compounds read low 1.05 | S. cerevisiae deletion strains, locus YLR058C, strain SHM2, active compounds read low 1.02 | S. cerevisiae deletion strains, locus YLR102C, strain apc9, active compounds read low 0.982 | S. cerevisiae deletion strains, locus YLR113W, strain HOG1, active compounds read low 1.03 | S. cerevisiae deletion strains, locus YLR262C, strain YPT6, active compounds read low 1.09 | S. cerevisiae deletion strains, locus YLR268W, strain sec22, active compounds read low 1.01 | S. cerevisiae deletion strains, locus YLR342W, strain FKS1 (second series), active compounds read low 1.05 | S. cerevisiae deletion strains, locus YLR371W, strain rom2, active compounds read low 0.996 | S. cerevisiae deletion strains, locus YLR418C, strain cdc73, active compounds read low 0.955 | S. cerevisiae deletion strains, locus YML016C, strain PPZ1, active compounds read low 1.02 | S. cerevisiae deletion strains, locus YML032C, strain rad52, active compounds read low 0.998 | S. cerevisiae deletion strains, locus YML124C, strain tub3, active compounds read low 0.986 | S. cerevisiae deletion strains, locus YMR078C, strain ctf18, active compounds read low 0.979 | S. cerevisiae deletion strains, locus YMR223W, strain ubp8, active compounds read low 0.974 | S. cerevisiae deletion strains, locus YMR307W, strain GAS1, active compounds read low 1.13 | S. cerevisiae deletion strains, locus YNL067W, strain RPL9B, active compounds read low 0.99 | S. cerevisiae deletion strains, locus YNL153C, strain GIM3, active compounds read low 1 | S. cerevisiae deletion strains, locus YNL183C, strain NPR1, active compounds read low 0.924 | S. cerevisiae deletion strains, locus YNL233W, strain BNI4, active compounds read low 1 | S. cerevisiae deletion strains, locus YNL250W, strain rad50, active compounds read low 0.974 | S. cerevisiae deletion strains, locus YNL271C, strain bni1, active compounds read low 0.991 | S. cerevisiae deletion strains, locus YNL298W, strain CLA4, active compounds read low 1.01 | S. cerevisiae deletion strains, locus YNL307C, strain MCK1, active compounds read low 0.977 | S. cerevisiae deletion strains, locus YNR052C, strain pop2, active compounds read low 0.965 | S. cerevisiae deletion strains, locus YOL012C, strain htz1 0.887 | S. cerevisiae deletion strains, locus YOL147C, strain pex11, active compounds read low 0.99 | S. cerevisiae deletion strains, locus YOR061W, strain CKA2, active compounds read low 1.04 | S. cerevisiae deletion strains, locus YOR069W, strain VPS5, active compounds read low 1.01 | S. cerevisiae deletion strains, locus YOR136W, strain idh2, active compounds read low 0.952 | S. cerevisiae deletion strains, locus YOR144C, strain elg1, active compounds read low 0.987 | S. cerevisiae deletion strains, locus YOR184W, strain ser1, active compounds read low 1.03 | S. cerevisiae deletion strains, locus YOR231W, strain MKK1, active compounds read low 1 | S. cerevisiae deletion strains, locus YOR316C, strain cot1, active compounds read low 0.982 | S. cerevisiae deletion strains, locus YPL256C, strain CLN2, active compounds read low 0.982 | S. cerevisiae deletion strains, locus YPR119W, strain clb2, active compounds read low 0.985 | S. cerevisiae deletion strains, locus YPR141C, strain kar3, active compounds read low 0.983 | S. cerevisiae deletion strains, locus YPR163C, strain tif3, active compounds read low 0.988 | S. cerevisiae deletion strains, locus YPR167C, strain met16, active compounds read low 0.984 | S. cerevisiae deletion strains, strain wtn01, active compounds read low 0.998 | S. cerevisiae strains, strain wild type, active compounds read low 1.03
